Data reported in the supplement of paper PMC6522484.
± gives the standard deviation of the averaged measurements.

test system: DLD1; test: cell viability (CellTiter-Glo) relative to plate median (fraction of plate median); higher = more viable cells; settings: 5 µM; treatment time 24 h; reporter: 7TFP
How it was run: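 Colorectal cancer cell lines stably transduced with lentiviral TCF/Wnt firefly luciferase reporters (7TFP or TCF4/Wnt) were seeded in 384-well plates. 24 h later they received library compounds at a final 5 µM for 24 h. Parallel plates were read for firefly luciferase or CellTiterGlo luminescence on a Tecan F500 reader. Each well's signal was normalised to the plate median (webcellHTS2, additive, no log transformation), and the mean of two independent replicates is reported.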

Row | Compound | cell viability
1 | Cc1ccc(C(=O)c2ccc(CC(=O)O)n2C)cc1 | 0.981 ± 0.098
2 | CC[C@H]1OC(=O)[C@H](C)[C@@H](O[C@H]2C[C@@](C)(OC)[C@@H](O)[C@H](C)O2)[C@H](C)[C@@H](O[C@@H]2O[C@H](C)C[C@H](N(C)C)[C@H]2O)[C@](C)(O)C[C@@H](C)CN(C)[C@H](C)[C@@H](O)[C@]1(C)O | 1.065 ± 0.0071
3 | COc1ccc2ccc(=O)oc2c1 | 1.02 ± 0.021
4 | CCC(=O)O[C@@H]1[C@@H](OC2C(C)/C=C/C(=O)OC(C)C(CO[C@@H]3O[C@H](C)[C@@H](OC(=O)CC)[C@@H](OC)[C@H]3OC)C3OC3/C=C/C(=O)C(C)(O)CC2C)O[C@@H](C)C[C@H]1OC (stereo not given in full) [Chalcomycin B] | 1.04 ± 0.014
5 | Nc1nc2c(ncn2COCCO)c(=O)[nH]1 | 1 ± 0.11
6 | CC1(C)CC[C@]2(C)CC[C@]3(C)C(=CC[C@@H]4[C@@]5(C)CC[C@H](O)C(C)(C)[C@@H]5CC[C@]43C)[C@@H]2C1 [beta-AMYRIN] | 1.01 ± 0.073
7 | O=C(O)c1ccccc1Nc1ccccc1 | 1.08 ± 0.15
8 | C[C@@H]1O[C@@H](O[C@H]2[C@H](O[C@H]3CC[C@@]4(C)[C@@H](CC[C@]5(C)[C@@H]4CC=C4[C@@H]6CC(C)(C)CC[C@]6(C(=O)O)CC[C@]45C)[C@]3(C)CO)OC[C@H](O)[C@@H]2O)[C@H](O)[C@H](O)[C@H]1O | 1.04 ± 0.062
9 | CC(=O)Nc1ccccc1 | 0.977 ± 0.02
10 | CC(=O)OCC(=O)[C@@]1(O)[C@H](OC(C)=O)C[C@H]2[C@@H]3CCC4=CC(=O)C=C[C@]4(C)[C@@]3(F)[C@@H](O)C[C@@]21C | 1.01 ± 0.069
